# High-throughput results (PubChem)
# BRCA1 expr up = activators of BRCA1 expression; MCF7-BRCA1-FFLuc reporter, luminescence, 48 h; response scale: scaled: vehicle 0%, 10 µM genistein 100%; AID 624202; Potency, µM (titrated, usually from 46.1 µM), for inactives: at the highest dose activation, most hits filed as activators; actives 1.1% (n = 380,000); further: nearly all actives have a fitted effect of over 80% in size
#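 Quantitative HTS in MCF7 cells stably reporting BRCA1 expression via firefly luciferase. Compound treatment lasts 48 h at 37 °C in phenol-red free MEM. Activation is expressed relative to genistein at 10 microM and DMSO.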
# Anesthetic bind = binds horse apoferritin like a general anesthetic | P02791 | apoferritin/1-aminoanthracene competitive binding, fluorescence | Potency, µM (highest dose often 77.5 µM), for the others: at the highest dose activity change, negative = displacement, usual class: inhibitors | actives 0.074% (n = 350,000) | AID 485281; further: on the % scale 0 is the no-effect control and ±100 the full control effect; nearly all actives have a fitted effect of over 20% in size
# Target sequence (P02791 2-175 limits assumed): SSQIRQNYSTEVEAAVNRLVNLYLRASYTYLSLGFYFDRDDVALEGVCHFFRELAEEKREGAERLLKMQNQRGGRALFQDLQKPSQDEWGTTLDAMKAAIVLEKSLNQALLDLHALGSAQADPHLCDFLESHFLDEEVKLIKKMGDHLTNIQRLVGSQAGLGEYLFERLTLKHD
#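 Steps: apoferritin (10 uM) was premixed with half-saturated 1-AMA in PBS, compounds were pin-transferred, plates stood 10 min at room temperature, fluorescence was read at 380/535 nm, and curves were fitted with a Hill equation.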
# ERG Ets-DNA blk = blocks human ERG Ets domain binding to DNA. fluorescence polarization, His-ERG Ets domain / labelled DNA. AID 624246. actives 0.028% (n = 370,000). P11308. Potency, µM (titrated, usually from 76.9 µM), inactives show at the top dose FP activity, negative = inhibition, usual class: inhibitors; active means well fitted inhibition curve with a large enough effect in the polarisation, with a control signal flat; inconclusive means small, poorly fitted or top-dose-only effect, or effect the other way, or a change in a side signal; inactive means no such curve, though single readings can be large or run the other way; the % refers to the polarisation;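 further: polarization taken with two DNA probes labelled with fluorescein and Texas red; % of control where 0% means no effect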
#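 His-tagged ERG Ets domain (1 uM in the protein solution; 300mM KCl, 50mM Tris-HCl, 1mM EDTA, 1mM DTT, pH 7.5) received compound, then a probe mix of 5 nM fluorescein-DNA and 100nM Texas-615-DNA. Fluorescence polarization was read for both dyes.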
# RGS12 GoLoco inh = blocks human Gai1 binding to RGS12 GoLoco peptide, red readout; P63096; Gai1:RGS12 GoLoco peptide FP, rhodamine, 10 min; Potency, µM (doses to about 61.6 µM), without a hit: at the highest dose activity, negative = inhibition, most hits filed as inhibitors; actives 0.44% (n = 230,000); AID 880; active means well fitted inhibition curve with a large enough effect, not every such curve was filed as active; inactive means no such curve, though single readings can be large or run the other way; further: on the % scale 0 is the no-effect control and ±100 the full control effect; nearly all actives have a fitted effect of over 30% in size
# Target sequence (P63096 whole entry, looked up): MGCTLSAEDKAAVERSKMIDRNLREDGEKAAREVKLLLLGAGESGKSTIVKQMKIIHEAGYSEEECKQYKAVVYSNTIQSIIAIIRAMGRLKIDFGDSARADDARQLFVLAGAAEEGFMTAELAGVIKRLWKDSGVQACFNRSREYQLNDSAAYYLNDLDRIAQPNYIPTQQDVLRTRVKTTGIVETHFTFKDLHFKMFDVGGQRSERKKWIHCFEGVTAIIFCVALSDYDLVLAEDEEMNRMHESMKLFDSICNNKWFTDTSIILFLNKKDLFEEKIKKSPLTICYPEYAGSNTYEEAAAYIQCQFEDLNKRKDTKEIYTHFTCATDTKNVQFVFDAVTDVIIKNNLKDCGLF
# Active calls of the source: *; ? = inconclusive; . = no result given; [ ] = dose if it differs, or a comment. Most compounds without a hit are left out; they make up all but 1.2% or so of the library. Unless noted, the call rests on the fitted dose curve; in most records, active means well fitted curve in the direction sought with a large enough effect; inconclusive means small, poorly fitted or top-dose-only effect, or another doubt; inactive means no such curve, though single readings can be large; an effect the other way counts as inactive or inconclusive. Potency means the concentration at half of the fitted maximal effect.
SMILES,BRCA1 expr up,Anesthetic bind,ERG Ets-DNA blk,RGS12 GoLoco inh
O=C(N/N=C\c1ccc2c(c1)OCO2)c1ccco1,3.2µM*,-4%,-12%,.
O=C(CSCc1ccco1)N1CCc2ccccc21,2.5µM*,?,0%,.
CC1=CCC(COC(=O)Nc2ccccc2)CC1 (stereo not given),3.5µM*,?,8%,8%
COc1ccc2nc(NC(=O)CSc3nnc(-c4ccoc4C)n3C)sc2c1,5.6µM*,?,-3%,-3%
Nc1nc(-c2ccc(C(=O)O)cc2)cs1,0%,1%,-3%,11%
COc1c(O)c2c(=O)cc(OC)c3c4c(OC)cc(=O)c5c(O)c(OC)c(C[C@@H](C)OC(=O)c6ccccc6)c(c(c1C[C@@H](C)OC(=O)Oc1ccc(O)cc1)c23)c54,.,-17%,.,16µM*
Cc1ccc(C2=Nc3cccnc3C(c3ccccc3)=NN2)cc1,6.3µM*,-11%,10%,13%
O=C(CCc1ccccc1)Nc1ccc2c(c1)OCCO2,11µM*,?,-1%,2%
CN(C)c1cc2c3ccccc3ccc2c2ccccc12,0%,.,.,.
COc1ccc([C@H]2OCC3C2CO[C@@H]3c2ccc(OC)c(OC)c2)cc1OC (stereo not given in full),.,3%,.,.
COc1ccccc1C1=NC(c2ccc(F)cc2)N=C1C (stereo not given),13µM*,-13%,-6%,4%
N#C/C(=N\Nc1ccccc1)C(=N)N1CCCCCC1,2.5µM*,-11%,1%,211%
O=C1NN(c2ccc(Cl)cc2)C(=O)/C1=C\c1ccc(-c2cccc(C(=O)O)c2)o1,8.9µM*,2%,-4%,6%
O=C(c1cc(-c2ccc(Cl)c(Cl)c2)on1)N1CCCCC1,4µM*,-13%,1%,8%
COc1ccc(C(=O)NC23CC4CC(CC(C4)C2)C3)cc1,36%,-1%,3%,.
Cc1[nH]c2ccccc2c1C(=O)COC(=O)c1ccccc1SCC(=O)N1CCCC1,2%,.,.,.
CCOC(=O)/C(C(=O)Nc1ccccc1Cl)=C1/NC(C)(C)Cc2ccccc21,7%,-10%,-2%,2%
Cc1cccn2cc(-c3ccc(F)cc3)nc12,100%,-9%,-1%,.
N[C@H]1[C@@H](C(=O)O)[C@H]2C=C[C@H]1C2,.,.,.,-3%[14.2 µM]
Cc1ccc(OCC(=O)c2ccc3c(c2)CCCC3)cc1C,4.5µM*,?,0%,6%
COc1ccc(C2=Nn3c(nnc3-c3ccccc3O)SC2)c(OC)c1,.,-20%,.,.
COc1ccccc1C1N=C(Nc2nc3ccccc3o2)NC2=C1C(=O)CC(C)(C)C2 (stereo not given),-36%,.,.,.
CCCCn1cnc2c(cnn2-c2ccc(F)cc2)c1=O,?,-13%,-1%,2%
N#Cc1cc2c(nc1SCc1ccncc1)CCC2,11µM*,-7%,.,-13%
O=C(c1ccco1)N1CCN(c2ccc(Cl)cc2)CC1,11µM*,8%,0%,2%
SMILES,BRCA1 expr up,Anesthetic bind,ERG Ets-DNA blk,RGS12 GoLoco inh
COc1ccc(OCCC(=O)N2CCN(C)CC2)cc1,-7%,-3%,10%,.
C/C(N)=C(/C#N)C(=O)COC(=O)C1CCC(C(C)(C)C)CC1 (stereo not given),-26%,35µM*,8%,-7%
CN1CCS/C1=C/C=C1/SC(=S)N(Cc2ccccc2)C1=O,13µM*,-22%,-28%,-2%
CC(=O)c1ccc(NC(=O)Nc2ccc3c(c2)nc(C)n3C)cc1,3.5µM*,-15%,-3%,-4%
COc1ccc(NC(=O)c2cccnn2)cc1,13µM*,2%,10%,.
CC1CC(OCC(O)CN2CCOCC2)CC(C)(C)C1 (stereo not given),1%,-4%,0%,8%
c1ccc2cc(NCNc3ccc4ccccc4c3)ccc2c1,.,.,.,5%[14.2 µM]
CC(Sc1nc2ccccc2c(=O)n1C)C(=O)Nc1ccc2c(c1)OCCO2 (stereo not given),-17%,.,-4%,.
O=c1oc2ccccc2cc1-c1nnc(NCc2ccco2)s1,5%,184%,14%,13%
CCOCCCNc1ccc(-c2ccccc2)nn1,2.8µM*,-4%,0%,2%
CSc1ncnc2c1ncn2[C@@H]1O[C@@H](CO)[C@H](O)O[C@@H]1O,.,.,.,3%[14.2 µM]
Cc1ncc(C(=O)Nc2ccccc2)[nH]1,2.8µM*,.,0%,.
O=C1C2=CC[C@H]3C(=O)N(C[C@@H]4CCCO4)C(=O)[C@@H]3[C@@H]2[C@H](O)[C@@H]2O[C@H]12,.,-6%[15.3 µM],.,.
CC(=O)c1ccc(NC(=S)NCCc2ccc(S(N)(=O)=O)cc2)cc1,24%,-6%,-10%,7%
Cn1ccc(C(=O)Nc2ccc(Br)cc2Br)n1,2.2µM*,-14%,-18%,-2%
COc1ccc(NC(=O)Nc2cccs2)cc1OC,90%,-11%,.,9%
COc1ccc(-c2cn(Cc3ccc(C(N)=O)cc3)c(-c3ccncc3)n2)cc1,4.5µM*,.,11%,.
O=c1c2c3c(sc2nc2n1CCCCC2)CCCC3,4.5µM*,-16%,6%,5%
c1ccc(CNc2ncnc3nc(N4CCOCC4)[nH]c23)cc1,0%,.,.,.
Cc1ccc(-c2csc(N)n2)cc1,10µM*,.,-3%,.
CC(C)C[C@H](NC(=O)[C@H](CC(C)C)NC(=O)[C@@H](Cc1c[nH]c2ccccc12)NC(=O)[C@H](Cc1ccccc1)NC(=O)[C@@H](Cc1c[nH]c2ccccc12)NC(=O)[C@H](CCC(N)=O)NC(=O)[C@H](CCC(N)=O)NC(=O)[C@@H]1CCCN1C(=O)[C@H](CCCCN)NC(=O)[C@@H]1CCCN1C(=O)[C@H](N)CCCN=C(N)N)C(N)=O,.,-2%,.,.
Clc1ccccc1CN1CCN(/N=C/C=C\c2ccco2)CC1,?,-14%,4%,7%
O=C(OCCN1CCOCC1)c1ccc2c(c1)OCCO2,7.9µM*,-7%,-1%,-2%
CCCCNC(=O)C(CC)n1c(SCc2cccc(F)c2)nc2ccncc21 (stereo not given),-27%,.,.,.
CCn1ncc(/C=C/C(=O)c2ccccc2)c1C,11µM*,-5%,22%,-2%
SMILES,BRCA1 expr up,Anesthetic bind,ERG Ets-DNA blk,RGS12 GoLoco inh
Cc1ccccc1OCC1Cc2c(nc(N)c(C#N)c2N)O1 (stereo not given),6.3µM*,-9%,-7%,.
CNc1cc[n+](C)c2ccccc12,0%,.,.,.
COc1ccc(N=Cc2nc(-c3ccccc3)oc2OC(=O)c2ccccc2)cc1,6.3µM*,3%,0%,-4%
O=S(=O)(Nc1cccc(-c2ccc(N3CCCCCC3)nn2)c1)c1ccccc1F,13µM*,-6%,3%,.
CCCS(=O)(=O)NCc1cn2cccc(C)c2n1,20%,4%,.,-5%
CC(=O)c1cc2c(=O)c3cc(C)ccc3oc2nc1C,11µM*,-2%,-5%,19%
CC(=O)Nc1cccc(/C(C)=N/NC(=O)c2cccs2)c1,?,-13%,-2%,-3%
C/C(=N\NC(=O)c1ccc2c(c1)OCO2)c1ccc2c(c1)OCO2,7.9µM*,-9%,8%,6%
NC(=S)COc1ccccc1,-5%,2%,9%,22µM*
O=C(O)Cc1c(Cl)ccc(Cl)c1Cl,.,1%,.,.
N#Cc1ccc(NCCNCC(=O)N2N=CCC2C#N)nc1 (stereo not given),.,-4%,.,.
c1cc2c(cc1OCCNC1CCCC1)CCC2,.,-7%,.,0%
CN(C)c1ccc(-c2nc3ccc(Cl)cn3c2Nc2ccc3c(c2)OCCO3)cc1,10µM*,?,-3%,.
c1coc(CNc2nc[n+]3c4c2ncn4CC3)c1,-7%,.,.,.
CCCC(=O)Nc1nc2ccc(OCC)cc2s1,6.3µM*,-10%,24%,9%
C/C(=N/NC(=O)c1ccoc1C)c1ccc(NC(=O)C2CCCC2)cc1,5.6µM*,-12%,-12%,3%
O=C(CSc1ccccc1)Nc1ccc(-c2nc3ccccc3[nH]2)cc1,?,-10%,-9%,1%
